An excerpt weighted towards active compounds, which were near 12% of everything screened.
Pf growth 48h – P. falciparum growth inhibition at 48 hours (one generation); P. falciparum luciferase growth in erythrocytes, 48 h; Potency, µM (titrated, usually from 28.7 µM), for the others: at the highest dose activity change, negative = inhibition, hits mostly inhibitors; 310,000 compounds, 5.9% hits; AID 504832; further: on the % scale 0 is the no-effect control and ±100 the full control effect
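Parasite viability was followed by luminescence of a genomically integrated firefly luciferase. Cultures held 0.1% parasitemia at 2% hematocrit (final), incubated under 5% CO2 at 37 C.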
Pf growth 96h – P. falciparum growth inhibition at 96 hours; Potency, µM (highest dose often 28.7 µM), inactives show top-dose activity change, negative = inhibition, most hits filed as inhibitors; P. falciparum luciferase reporter growth, 96 h; 320,000 compounds, 6.9% hits; AID 504834; further: on the % scale 0 is the no-effect control and ±100 the full control effect
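96 h incubation, 37 C, 5% CO2, of luciferase-reporter P. falciparum-infected RBCs (2% hematocrit, 0.05% parasitemia final) with test compounds; endpoint luminescence.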
AMA1 RON2 block – disrupts binding of P. falciparum AMA1 to RON2; AlphaScreen AMA1-biotinylated RON2 peptide binding; Potency, µM (doses to about 58.2 µM), for the others: at the top dose activity change, negative = inhibition, usual class: inhibitors; 360,000 compounds, 0.2% hits; AID 720542;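 further: 0% = vehicle wells and -100% = peptide control; nearly all actives have a fitted effect of over 45% in size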
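AMA1 (3D7) with his tag at 25 nM final met compounds first, then biotinylated RON2 peptide at 25 nM; detection used donor plus acceptor beads, 10 µg/mL apiece, read by AlphaScreen after 30 min at room temperature.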
NS1 inh – inhibitors of influenza NS1 protein function | Potency, µM (highest dose often 46.1 µM), inactives show top-dose activity, positive = more growth | 270,000 compounds, 0.4% hits; calls by dose curve; further: actives are rising curves; nearly all actives have a fitted effect of over 50% in size
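A cell-based growth assay was used: compounds that relieve NS1-induced slow growth of budding yeast raise OD600. Assay medium was yeast nitrogen base with ammonium sulphate and -URA supplement, pH 6.0, with 2% galactose.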
HCV inhibitor – HCV inhibition | 340,000 compounds, 3.4% hits | Potency, µM (doses to about 41.8 µM), inactives show at the top dose activity change, negative = inhibition, usual class: inhibitors | Huh7.5.1 HCVcc-Cre infection, luciferase reporter, 44 h; further: on the % scale 0 is the no-effect control and ±100 the full control effect
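Whole-lifecycle infectious HCVcc-Cre system; cells 1,000/well, compound then virus (~0.5 moi) added 4 h after plating, 44 h culture. Luciferase read 15 sec following 15 min substrate incubation, room temp.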
SARS PLP yeast – inhibitors of SARS-CoV papain-like protease in yeast | S. cerevisiae expressing SARS-CoV PLpro, growth rescue | Potency, µM (doses to about 32.9 µM), inactives show at the highest dose activity, positive = growth rescue, usual class: activators | 330,000 compounds, 0.19% hits; calls by dose curve; further: 0% is about no effect; nearly all actives have a fitted effect of over 55% in size
* marks the source's active call; other numbers are inactive results; ? = inconclusive; nt = no result shown; [ ] = another dose, or the depositor's remark. Unless noted, the call rests on the fitted dose curve; in most records, active means well fitted curve in the direction sought with a large enough effect; inconclusive means small, poorly fitted or top-dose-only effect, or another doubt; inactive means no such curve, though single readings can be large; an effect the other way counts as inactive or inconclusive. Potency means the concentration at half of the fitted maximal effect.

SMILES | Pf growth 48h | Pf growth 96h | AMA1 RON2 block | NS1 inh | HCV inhibitor | SARS PLP yeast
COc1ccc(NC(=O)CN(C)C(=O)CCc2c[nH]c3ccccc23)cc1 | 0% | 18% | 3% | 2% | -16% | 0%
Cc1ccc(NC(=S)Nc2cccnc2)c(S(=O)(=O)N2CCCCC2)c1 | -1% | ? | 51% | nt | 11µM* | 0%
Oc1cc(NCc2ccc(Cl)cc2)cc2cccnc12 | 3.3µM* | ? | nt | nt | nt | -2%
C=CCn1c(SCC(=O)NCC2CCCO2)nc2scc(-c3ccc(OC)cc3)c2c1=O (centres undefined) | 13% | 5.2µM* | 2% | 2% | nt | 0%
Cc1c(C#N)c2ccccc2n1CCOc1ccccc1F | 1.2µM* | 2.9µM* | 9% | 1% | -28% | 2%
COc1cc(/C=C(\NC(=O)c2ccccc2)C(=O)N2CC3CC(C2)c2cccc(=O)n2C3)cc(OC)c1OC (centres undefined) | -22% | -9% | 4% | 3% | 12% | 0%
COc1cccc(NC(=O)CN(C)C(=O)c2cc(C)oc2C)c1 | -18% | -4% | -1% | nt | -11% | -15%
S=C(NCC1CCCO1)N1CCN(c2ccccc2)CC1 (centres undefined) | 31% | 4.7µM* | 2% | nt | 5% | -4%
CC/C(=N\NC(=O)CCC(=O)NCc1ccccc1)c1ccc(O)cc1 | 11% | 33% | 36% | 2% | ? | 0%
CCc1ccc(CNC(=O)C2CC(=O)N(C3CCCC3)C2)cc1 (centres undefined) | -14% | 2.6µM* | -2% | ? | 11% | 14%
Cc1cc(C(=O)CSc2nc(N)cc(N)n2)c(C)n1-c1cccc(F)c1 | 11% | 20% | -1% | 25% | ? | 8%
CC(C)Sc1nc(N2CCOCC2)c2c3c(sc2n1)COC(C)(C)C3 | ? | ? | -7% | -1% | ? | 6%
Cc1cccc(S(=O)(=O)N/N=c2\sc3ccccc3n2C)c1 | 35% | 28% | -1% | 8% | 9% | -2%
CC(C)c1ccc(OCc2ccc(C(=O)O)o2)cc1 | 1µM* | 244% | -2% | -44% | 21% | 2%
CCc1ccc(NC(=O)CSc2nc(N)c(NC(=O)c3ccc(F)c(F)c3)c(=O)[nH]2)cc1 | -29% | -6% | -6% | 4% | 10% | 11%
COC(=O)c1cn(-c2nc3ccccc3s2)nn1 | nt | nt | 16% | nt | nt | nt
CCn1c(SCC(=O)Nc2cccc(F)c2)nc2c(c1=O)SC(C)C2 (centres undefined) | 4.1µM* | 2.6µM* | -6% | -97% | ? | 10%
N#C/C(=C\c1ccc(OCCN2CCOCC2)cc1)C(=O)Nc1ccc(S(N)(=O)=O)cc1 | 3% | 6.6µM* | 16% | 0% | 31% | 0%
CCOc1ccc(N2C=Nc3ccc(OCC)cc3C2)cc1 | ? | ? | -3% | -3% | ? | 2%
CC(C)(C)OC(=O)N1CCC[C@H]1C(=O)N1CCC[C@H]1C(=O)NCc1ccncc1 | nt | nt | -1% | nt | nt | nt
Oc1c(CN2CCCCC2)cc(COCc2ccccc2)c2cccnc12 | 1.9µM* | 2.1µM* | -61% | -84% | 10µM* | 5%
Cc1nc(N2CCN(S(=O)(=O)c3ccc(F)cc3)CC2)c2c(C)c(C)sc2n1 | nt | 12% | 1% | 3% | 16% | -6%
O=C(NC1CCCCC1)NC1CC2CCCC(C1)N2C1CCCC1 (centres undefined) | 2% | 13µM* | -5% | 12% | -17% | 2%
CC1=C(C(=O)OCc2cc(C)on2)N2C(=O)[C@@H](NC(=O)OCc3cc(C)on3)[C@H]2SC1 | -26% | 22% | 52% | nt | 27% | -6%
Cc1ccc(C2(C)NC(=O)N(CC(=O)NCc3cccc(Cl)c3)C2=O)cc1 (centres undefined) | ? | -3% | 7% | 0% | 2% | 1%
SMILES | Pf growth 48h | Pf growth 96h | AMA1 RON2 block | NS1 inh | HCV inhibitor | SARS PLP yeast
Cc1cccc(C)c1OCC(O)CN1CCc2ccccc2C1 (centres undefined) | nt | nt | -12% | nt | 13µM* | nt
O=C(COC(=O)c1ccc(=O)[nH]c1)Nc1cccc(S(=O)(=O)N2CCOCC2)c1 | ? | 7% | 42% | 11% | 10% | 0%
O=C(Cn1c2ccccc2c(=O)c2ccccc21)N/N=C/c1cc([N+](=O)[O-])ccc1N1CCCCCC1 | 9% | 23% | 26% | 14% | 2.5µM* | -2%
CC(C)Cc1ccc(CN2CCCC(NC(=O)CCN3CCOCC3)C2)cc1 (centres undefined) | -17% | ? | 13% | 9% | nt | 2%
O=C(Cc1ccccc1F)NNC(=O)c1ccncc1 | 16% | -10% | 52% | ? | 4% | 1%
Cc1c(C(=O)N(Cc2cccc(Br)c2)C2CCS(=O)(=O)C2)oc2ccccc12 (centres undefined) | ? | 13µM* | -5% | -12% | ? | ?
CC(=O)Nc1ccc(Sc2ncccc2C(=O)Nc2ccc(OC(F)(F)F)cc2)cn1 | 13µM* | ? | 9% | ? | ? | 6%
N=C1C(c2ccccc2)=C(O)CN1c1cccc2ccccc12 | -21% | -15% | 0% | nt | -7% | 3%
COc1ccccc1C(C(=O)c1ccccc1)c1ccc(O)cc1 (centres undefined) | nt | nt | -7% | nt | nt | nt
CCOc1ccc(C(=O)N[C@H](C(=O)Nc2ccccc2OC)C(C)C)cc1 | -16% | ? | -8% | -15% | -6% | -6%
CCCC(=O)NC(c1ccccc1Cl)c1c(O)ccc2ccccc12 (centres undefined) | 10µM* | 22% | 7% | 9% | -22% | 7%
CCCNC(=O)Cn1cnc2sc(C(=O)N3CCN(CCC)CC3)c(C)c2c1=O | -1% | 0.37µM* | 8% | 7% | 6% | 3%
CCNC(=O)c1ccc(-n2nc(C)cc2-c2ccccc2)cc1 | ? | 1.5µM* | 0% | -17% | -23% | -5%
CCCCOC(=O)c1ccc(N/C(=N\S(=O)(=O)c2ccccc2)c2ccccc2)cc1 | 5% | ? | 3% | -1% | 1% | 8%
O=C(N/C(=C/c1cn(-c2ccccc2)nc1-c1ccccc1)C(=O)N1CCOCC1)c1ccc(Cl)cc1Cl | 6.6µM* | ? | ? | 9% | 23% | 8%
Cc1ccc(C)c(-c2cc(C(=O)Nc3sc(C)c(C)c3C(N)=O)c3ccccc3n2)c1 | ? | 10µM* | -16% | 4% | 11µM* | -4%
O=C(NCC1OCCc2ccccc21)c1ccc(NC(=O)c2ccc(Cl)cc2)cc1 (centres undefined) | ? | 20% | 3% | -1% | 4.5µM* | 24%
